Reference: PubChem BioAssay AID1159580 (chemical genetic matrix, 2015)
Among all 5,500 compounds or so, about 2,000 (36%) were called active. Not shown: some 18% with an inconclusive outcome. Rule as the data show it: active = normalized growth mostly below about 0.91 (no sharp cut-off); inconclusive = no clear call, values can overlap the other calls; inactive = mostly above about 0.92. This is one part of the list.

Experiment: chemical genetic growth profiling, strain panel (AID 1159580);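 also: tested at 20 µM; growth read once vehicle control cultures reached saturation at 30 °C; 1 = growth at the plate median or of vehicle wells; lower values mean less growth of the strain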
Conditions: S. cerevisiae deletion strains, growth OD
[1] = locus YAL013W, strain DEP1, hits give low values
[2] = locus YCL061C, strain MRC1, hits give low values
[3] = locus YDR150W, strain NUM1, hits give low values
[4] = locus YHR030C, strain SLT2, hits give low values
[5] = locus YJL187C, strain SWE1, hits give low values
[6] = locus YJR075W, strain HOC1, hits give low values
[7] = locus YMR307W, strain GAS1, hits give low values
[8] = locus YNL128W, strain TEP1, hits give low values
[9] = locus YNL322C, strain KRE1, hits give low values
[10] = locus YPL055C, strain LGE1, hits give low values
[11] = locus YPL241C, strain CIN2, hits give low values

Measured: normalized growth

Cc1ccc(C(=O)Nc2ccc(S(=O)(=O)O)c3cc(S(=O)(=O)O)cc(S(=O)(=O)O)c23)cc1NC(=O)c1cccc(NC(=O)Nc2cccc(C(=O)Nc3cc(C(=O)Nc4ccc(S(=O)(=O)O)c5cc(S(=O)(=O)O)cc(S(=O)(=O)O)c45)ccc3C)c2)c1
inactive: [1] 1.03 | locus YAL021C, strain ccr4, hits give low values 1.03 | locus YAL026C, strain drs2, hits give low values 1 | locus YAL030W, strain snc1, hits give low values 1.01 | locus YAL040C, strain CLN3, hits give low values 0.968 | locus YBL061C, strain skt5, hits give low values 1.01 | locus YBR009C, strain hhf1, hits give low values 0.98 | locus YBR023C, strain chs3, hits give low values 1.04 | locus YBR171W, strain sec66, hits give low values 1.03 | locus YBR231C, strain swc5, hits give low values 1.02 | locus YBR279W, strain paf1, hits give low values 1.02 | locus YCL011C, strain gbp2, hits give low values 1.02 | locus YCL016C, strain dcc1, hits give low values 1.03 | locus YCL061C, strain MRC1 (second series), hits give low values 1 | [2] 1.03 | locus YCL069W, strain vba3, hits give low values 1.01 | locus YCR088W, strain abp1, hits give low values 1.01 | locus YDL005C, strain med2, hits give low values 1.02 | locus YDL040C, strain nat1, hits give low values 1.01 | locus YDR001C, strain nth1, hits give low values 1.01 | locus YDR069C, strain doa4, hits give low values 1.02 | locus YDR137W, strain rgp1, hits give low values 1.05 | [3] 0.998 | locus YDR159W, strain sac3, hits give low values 1 | locus YDR195W, strain ref2 1.02 | locus YDR297W, strain sur2, hits give low values 1.01 | locus YDR334W, strain swr1, hits give low values 1.03 | locus YDR335W, strain msn5, hits give low values 1.02 | locus YDR363W, strain ESC2, hits give low values 1.01 | locus YDR392W, strain spt3, hits give low values 0.975 | locus YEL003W, strain gim4, hits give low values 1.01 | locus YEL037C, strain rad23, hits give low values 1.01 | locus YEL061C, strain CIN8 (second series), hits give low values 1.01 | locus YER002W, strain NOP16, hits give low values 1.03 | locus YER015W, strain faa2, hits give low values 0.999 | locus YER016W, strain bim1, hits give low values 1.01 | locus YER111C, strain swi4, hits give low values 1.03 | locus YER155C, strain BEM2 (second series), hits give low values 1.03 | locus YFR010W, strain ubp6, hits give low values 1.01 | locus YGL167C, strain pmr1, hits give low values 1.01 | locus YGL173C, strain kem1, hits give low values 1.02 | locus YGL227W, strain vid30, hits give low values 1.03 | locus YGL240W, strain doc1, hits give low values 1.04 | locus YGL253W, strain hxk2, hits give low values 1.03 | locus YGR229C, strain SMI1, hits give low values 1.04 | locus YHR013C, strain ard1, hits give low values 1.05 | locus YHR027C, strain rpn1, hits give low values 1.03 | [4] 1.11 | locus YHR079C, strain IRE1, hits give low values 1.1 | locus YHR142W, strain chs7, hits give low values 1.04 | locus YJL092W, strain hpr5, hits give low values 1.02 | locus YJL095W, strain BCK1 (second series), hits give low values 1.01 | locus YJL095W, strain BCK1, hits give low values 1.09 | locus YJL115W, strain asf1, hits give low values 1.03 | locus YJL129C, strain trk1, hits give low values 1.07 | locus YJL154C, strain vps35, hits give low values 1.03 | locus YJL164C, strain tpk1, hits give low values 1 | locus YJL166W, strain qcr8, hits give low values 1.03 | [5] 1.02 | locus YJR066W, strain TOR1, hits give low values 0.998 | [6] 1.01 | locus YKL160W, strain elf1, hits give low values 1.05 | locus YKR026C, strain gcn3, hits give low values 1.02 | locus YKR091W, strain srl3, hits give low values 1.01 | locus YLL001W, strain dnm1, hits give low values 1.07 | locus YLL026W, hits give low values 1.01 | locus YLL041C, strain sdh2, hits give low values 1.02 | locus YLR027C, strain aat2, hits give low values 1.02 | locus YLR113W, strain HOG1, hits give low values 1.12 | locus YLR221C, strain rsa3, hits give low values 1.03 | locus YLR258W, strain gsy2, hits give low values 1 | locus YLR262C, strain YPT6 (second series), hits give low values 1.04 | locus YLR320W, strain mms22, hits give low values 1.07 | locus YLR342W, strain FKS1, hits give low values 1.02 | locus YLR357W, strain rsc2, hits give low values 1.03 | locus YLR370C, strain arc18, hits give low values 1.03 | locus YLR384C, strain iki3, hits give low values 1.01 | locus YML120C, strain ndi1, hits give low values 1.04 | locus YMR058W, strain fet3, hits give low values 1.03 | locus YMR125W, strain sto1, hits give low values 1.06 | locus YMR129W, hits give low values 1.01 | locus YMR205C, strain PFK2, hits give low values 1.06 | locus YMR231W, strain pep5, hits give low values 1.01 | [7] 0.993 | locus YNL071W, strain lat1, hits give low values 1.02 | [8] 1.01 | locus YNL175C, strain NOP13, hits give low values 1.02 | locus YNL183C, strain NPR1, hits give low values 1 | locus YNL197C, strain WHI3, hits give low values 1 | locus YNL209W, strain ssb2, hits give low values 1.02 | locus YNL224C, strain SQS1, hits give low values 1.02 | locus YNL248C, strain rpa49, hits give low values 1.06 | locus YNL322C, strain KRE1 (second series), hits give low values 1.03 | [9] 1.04 | locus YNR049C, strain mso1, hits give low values 1.01 | locus YOR001W, strain rrp6, hits give low values 0.967 | locus YOR070C, strain gyp1, hits give low values 1.02 | locus YOR080W, strain dia2, hits give low values 1.01 | locus YOR083W, strain WHI5 (second series), hits give low values 0.997 | locus YOR083W, strain WHI5, hits give low values 1.04 | locus YOR106W, strain vam3, hits give low values 1.05 | locus YOR231W, strain MKK1, hits give low values 1.11 | locus YOR265W, strain rbl2, hits give low values 1.01 | locus YOR270C, strain vph1, hits give low values 1.11 | locus YOR290C, strain snf2, hits give low values 1.06 | locus YPL051W, strain arl3, hits give low values 1.05 | [10] 1.02 | locus YPL078C, strain atp4, hits give low values 1.06 | locus YPL106C, strain sse1, hits give low values 1.01 | locus YPL240C, strain hsp82, hits give low values 1.01 | [11] 1 | locus YPL256C, strain CLN2, hits give low values 1.14

CSc1c(-c2ccccc2)c(N)nn1S(=O)(=O)c1ccccc1
inactive: [1] 0.99 | locus YBR229C, strain ROT2, hits give low values 0.982 | [2] 0.993 | locus YDL101C, strain DUN1, hits give low values 0.978 | locus YDL134C, strain PPH21, hits give low values 0.998 | [3] 0.979 | locus YEL061C, strain CIN8, hits give low values 0.967 | locus YGR078C, strain PAC10, hits give low values 0.98 | [4] 0.913 | locus YHR087W, strain rtc3, hits give low values 0.973 | locus YJR043C, strain POL32, hits give low values 1.01 | [6] 0.971 | locus YLR039C, strain RIC1, hits give low values 0.836 | locus YLR058C, strain SHM2 (second series), hits give low values 0.996 | locus YLR085C, strain ARP6, hits give low values 0.849 | locus YLR262C, strain YPT6, hits give low values 0.901 | locus YML094W, strain GIM5, hits give low values 0.944 | locus YMR219W, strain ESC1, hits give low values 1 | locus YMR263W, strain SAP30, hits give low values 0.983 | [7] 0.815 | [8] 0.97 | locus YNL153C, strain GIM3, hits give low values 1 | locus YNL298W, strain CLA4 (second series), hits give low values 0.907 | [9] 0.987 | locus YNR030W, strain Alg12, hits give low values 0.951 | [10] 0.994 | [11] 0.943 | locus YPR135W, strain CTF4, hits give low values 0.945
active: [5] 0.0597
